FAS-TE inh: inhibitors of human fatty acid synthase thioesterase domain; inhibition, % at 15 µM; recombinant FAS-TE, OMFH fluorogenic substrate, fluorescence endpoint; 360,000 compounds, 0.67% hits; P49327;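 active = compounds whose normalised, plate-corrected inhibition of enzyme fluorescence in the single-dose primary screen is 50% or more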;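 also: 0% = DMSO with enzyme and 100% = substrate without enzyme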
GAA850 FXN act: increases GAA850 frataxin promoter reporter activity; activation, % at 6 µM; HEK293 lucGAA850 FXN promoter luciferase reporter, 24 h; percent of 10 µM SAHA response; 360,000 compounds, 0.56% hits;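 active = activation above the average of all compounds screened plus 3 SD, cutoff fixed separately per campaign, cut at about 7.5% in these data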;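 also: 0% = DMSO wells and 100% = 10 µM SAHA wells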
SMARCA2 act: activators of SMARCA2 function; MG213 cells, MMTV-luciferase reporter, dexamethasone, overnight; 370,000 compounds, 1% hits; AID 652017; activation, % at 9.1 µM; in the data active = activation above about 7.8%;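 also: 0% = vehicle wells and 100% = reference activator wells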
KLK7 zymogen act: activates the human kallikrein-7 zymogen | P49862 | purified proKLK7, EDANS-DABCYL substrate fluorescence; 100% is mature enzyme control, 0% vehicle | activation, % at 7 µM | 370,000 compounds, 0.9% hits;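 active = activation above the mean of all tested compounds plus 3 SD, computed per campaign excluding outliers beyond control limits, cut at about 13% in these data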
GAA30 FXN cntr: GAA30 FXN promoter activation counter-screen | AID 588350 | HEK293 lucGAA30 FXN promoter luciferase, 24 h; DMSO = 0%, 5 µM ipriflavone = 100% | activation, % at 6 µM | shares compounds with GAA850 FXN act | 1,900 compounds, 66% hits;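 active = mean activation above the mean of solvent-only control wells plus 3 SD, cut at about 22% in these data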;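 also: counterscreen of GAA850 promoter hits where activity marks nonselective or luminescence artifacts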
FXN GAA850 conf: GAA850 FXN promoter activation confirmation | AID 588351 | shares compounds with GAA850 FXN act | activation, % at 6 µM | 1,900 compounds, 86% hits | HEK293 lucGAA850 FXN promoter luciferase reporter, 24 h; 100% = activation by SAHA;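 active = mean activation above a set limit taken from the primary screen, cut at about 8% in these data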;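 also: 0% = DMSO wells and 100% = 10 µM SAHA wells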
* marks the source's active call; other numbers are inactive results; nt = not tested or not shown. An excerpt weighted towards active compounds, which were near 2.9% of everything screened.

SMILES | FAS-TE inh | GAA850 FXN act | SMARCA2 act | KLK7 zymogen act | GAA30 FXN cntr | FXN GAA850 conf
CN(C)CCn1c(=O)n(-c2cccc(Cl)c2)c(=O)c2c3c(sc21)CCCCC3 | 10 | 13* | -6 | 0 | 22* | 13*
CCC(=O)N1CCN(c2cc(NCC3CCCO3)c(F)cc2[N+](=O)[O-])CC1 (stereo unspecified) | 0 | -2 | -4 | -1 | nt | nt
O=C(Cc1ccccc1)Nc1ccc(NC(=O)c2ccco2)cc1 | -6 | 7.9* | 1 | 1 | 48* | 22*
CN=C1SC(CC(=O)Nc2ccc(N3CCOCC3)cc2)C(=O)N1C (stereo unspecified) | -7 | 13* | -1 | 0 | 15 | 3
Cc1cc(O)c(-c2cc(O)c(C)cc2O)cc1O | 0 | 11* | -1 | 0 | 18 | 29*
CCN1CCN(C(=S)NCCOC)CC1 | -4 | -1 | 1 | 0 | nt | nt
C/C(=N\NC(=O)c1ccccc1)c1ccc(N2CCCCC2)cc1 | -8 | 8.0* | 5 | 1 | 98* | 34*
c1ccc(C2=NN(c3ccccc3)CC2)cc1 | 18 | 7.7* | 5 | -22 | 108* | 30*
O=C(N(c1ccccn1)c1ccccn1)C12CC3CC(CC(C3)C1)C2 | -1 | 7 | 0 | 0 | nt | nt
COc1ccc(N=C(C)C2=C(O)CSC2=O)cc1 | -11 | 5 | 6 | -1 | nt | nt
CCOC(=O)c1c(CSc2ccc(C)cc2)n(C)c2cc(Br)c(O)c(CN(C)C)c12 | -46 | 11* | 2 | 0 | 14 | 15*
CCOC(=O)c1cnc(SCc2ccc(C)cc2)nc1N | 15 | 7.8* | 2 | 0 | 86* | 27*
O=C(Cn1cnc2ccccc2c1=O)Nc1ccc2c(c1)OCO2 | -13 | 3 | 3 | 0 | nt | nt
CC[C@]12c3[nH]c4cc(CCC(=O)N(C)C)ccc4c3CCN1C(=O)[C@@H](CC(=O)NCCCOC)C[C@@H]2C(=O)N1CCN(C(=O)C2CC2)CC1 | -6 | 1 | 2 | 0 | nt | nt
CC(C)(C)OC(=O)N[C@H](Cc1ccccc1)C(=O)N1CCC(C(=O)O)CC1 | -4 | -1 | 1 | 0 | nt | nt
Brc1ccc(OCCCCCN2CCOCC2)cc1 | -2 | 1 | -3 | 0 | nt | nt
CN(C(=O)c1cc2nc(-c3ccco3)cc(C(F)(F)F)n2n1)C1CCCCC1 | 13 | 2 | 3 | -2 | nt | nt
COc1cccc(NC(=O)CN(C)C(=O)c2cccc(S(=O)(=O)N3CC4(C)CC3CC(C)(C)C4)c2)c1 (stereo unspecified) | 14 | -4 | 0 | 0 | nt | nt
Fc1cccc(Cn2ccc(-c3ccc4c(c3)OCO4)n2)c1 | 24 | 9.4* | 4 | 1 | 84* | 25*
CN(C(=O)COC(=O)c1ccc(Cl)nc1)C1CCS(=O)(=O)C1 (stereo unspecified) | -1 | 0 | -2 | 0 | nt | nt
S=C(NC1CCCC1)NC1CC1 | -15 | 2 | -4 | 0 | nt | nt
O=C(COC(=O)C1CCN(c2ccc(C(F)(F)F)cn2)CC1)c1cccc(Br)c1 | 30 | 1 | 2 | 0 | nt | nt
COc1cc(CNCc2ccccc2)ccc1OCC(O)c1ccccc1 (stereo unspecified) | -2 | -1 | 4 | 0 | nt | nt
CCOC(=O)C(C)Oc1cccc2c(=O)n(CC(=O)Nc3ccc4c(c3)OCCO4)ccc12 (stereo unspecified) | -12 | 11* | -3 | 1 | 4 | -1
CCOC(=O)C1(Cc2cccc(F)c2)CCN(C(=O)COC)CC1 | -5 | -1 | -2 | 0 | nt | nt
SMILES | FAS-TE inh | GAA850 FXN act | SMARCA2 act | KLK7 zymogen act | GAA30 FXN cntr | FXN GAA850 conf
Cc1cccc(N2CCN(C(=O)CNC(=O)Cc3ccccc3)CC2)c1C | 2 | -4 | -3 | 0 | nt | nt
CN(/N=C/c1ccncc1)c1cnc2ccccc2n1 | 0 | 9.6* | 0 | -2 | 105* | 29*
CCCCn1c(NC(C)=O)c(C#N)c2nc3ccccc3nc21 | -5 | 0 | 0 | -21 | nt | nt
Cc1onc(-c2ccccc2)c1C(=O)NC1CCC(C)CC1 (stereo unspecified) | 5 | 1 | -2 | 0 | nt | nt
COc1ccc(CC(=O)OCc2nnc(C3COc4ccccc4O3)o2)cc1OC (stereo unspecified) | -6 | -1 | -1 | 0 | nt | nt
OCCN(Cc1ccccc1)Cc1ncccc1O | -3 | 1 | -1 | 0 | nt | nt
COc1ccc(NC(=O)COc2ccc(/C=N/n3c(C)nnc3C)cc2OC)cc1 | 0 | 8.0* | 0 | 0 | 37* | 12*
CCN1CCN(Cc2c(O)ccc3c2O/C(=C\C=C\c2ccccc2OC)C3=O)CC1 | -7 | 2 | -2 | 3 | nt | nt
CCCCNC(=O)c1cc(-c2ccc(F)cc2)on1 | -1 | 32* | 2 | 0 | 166* | 79*
Cc1cccc(Nc2n[nH]c(C)c2[N+](=O)[O-])c1 | -6 | 8.7* | 4 | 0 | 92* | 37*
COc1ccc(-c2nc(Cn3c(SCc4cccc(F)c4)nc4ccncc43)c(C)o2)cc1OC | 8 | 12* | -2 | 0 | 19 | 4
O=C(COC(=O)Cn1cnc2ccccc21)Nc1ccc2c(c1)C(=O)c1ccccc1C2=O | -13 | 8.7* | 5 | 1 | 108* | 46*
CCOc1ccc(C2CC(c3ccc(F)cc3)Nc3nc(N)nn32)cc1 (stereo unspecified) | -8 | 3 | 1 | 0 | nt | nt
COc1ccc(C(C)=O)cc1CC1(C)C(=O)Nc2ccc(-c3ccccc3OC)cc21 (stereo unspecified) | 7 | 15* | -1 | 0 | 10 | 9.2*
CCN1CCSc2ccc(C(=O)NCc3ccccc3Br)cc21 | 18 | 1 | -1 | -25 | nt | nt
Cc1cc(Cl)nc(-c2ccccc2O)n1 | 6 | -1 | 0 | 0 | nt | nt
Cc1ccc(-c2nn3c(C)nnc3s2)cc1NC(=O)c1ccco1 | -7 | 14* | 0 | 0 | 26* | 6
COc1ccc(-c2[nH]c3ccccc3c2SCCNC(=O)c2ccccc2)cc1 | 25 | 22* | -4 | 0 | 2 | 5
CN(N=Cc1ccc(N(C)C)cc1)C(=O)c1ccccc1N | nt | nt | -4 | 0 | nt | nt
Cc1ccc(O)c(NC(=O)CCC2CCCCC2)c1 | -2 | 8.3* | 7 | -1 | 91* | 35*
CCOC(=O)N/N=C/c1c(C)nn(-c2ccccc2Cl)c1Cl | -8 | 8.2* | 5 | 0 | 93* | 34*
N#Cc1ccc(S(=O)(=O)N2CCCCC2c2cc(C(=O)Nc3cccc4c3CCCC4)no2)cc1 (stereo unspecified) | 27 | 7.9* | -2 | 0 | 27* | 12*
